GLS inh – qHTS for Inhibitors of Glutaminase (GLS); GLS enzymatic activity, qHTS titration; Potency, µM (series often up to 45.5 µM), without a hit: top-dose activity change, negative = inhibition, hits mostly inhibitors; 410,000 tested, 0.21% active; further: potency means the concentration at half of the fitted maximal effect; on the % scale 0 is the no-effect control and ±100 the full control effect
Target sequence (O94925 whole entry, looked up): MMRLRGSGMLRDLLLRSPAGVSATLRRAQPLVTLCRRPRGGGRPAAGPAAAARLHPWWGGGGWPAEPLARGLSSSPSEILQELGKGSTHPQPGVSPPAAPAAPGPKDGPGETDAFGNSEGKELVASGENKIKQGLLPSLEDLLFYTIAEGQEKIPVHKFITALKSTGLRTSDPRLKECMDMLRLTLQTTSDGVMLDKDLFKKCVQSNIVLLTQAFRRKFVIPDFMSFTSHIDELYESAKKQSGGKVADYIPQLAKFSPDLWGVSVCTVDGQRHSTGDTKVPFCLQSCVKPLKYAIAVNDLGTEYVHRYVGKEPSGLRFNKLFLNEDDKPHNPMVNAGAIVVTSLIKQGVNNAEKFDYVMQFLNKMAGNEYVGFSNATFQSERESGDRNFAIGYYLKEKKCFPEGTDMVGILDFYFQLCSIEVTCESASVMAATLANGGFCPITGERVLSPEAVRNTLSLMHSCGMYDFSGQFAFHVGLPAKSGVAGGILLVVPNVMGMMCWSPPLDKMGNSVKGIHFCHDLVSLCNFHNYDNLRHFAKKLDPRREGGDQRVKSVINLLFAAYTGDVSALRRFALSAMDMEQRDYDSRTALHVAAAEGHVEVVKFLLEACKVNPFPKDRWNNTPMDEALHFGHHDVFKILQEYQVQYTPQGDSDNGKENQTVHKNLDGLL
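hKGA; 45 mM KH2PO4 pH 8.2 + 0.02% Tween-20; cpd via pin tool; 1 mM Gln soln; GluOx/HRP/Amplex Red; RT 30 min; fluor. t0 & final.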
mIDH1 inhibitor – qHTS for Inhibitors of mutant isocitrate dehydrogenase 1 (IDH1): qHTS; 390,000 tested, 0.093% active; Potency, µM (highest dose often 76.6 µM), without a hit: at the top dose activity change, negative = inhibition, usual class: inhibitors; AID 602179, 2012; IDH1-R132H enzyme, NADPH consumption, diaphorase/resazurin fluorescence; further: potency means the concentration at half of the fitted maximal effect; on the % scale 0 is the no-effect control and ±100 the full control effect; nearly all actives have a fitted effect of over 65% in size
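IDH1-R132H (0.5 ug/mL) preincubated 30 min with compound, then NADPH (0.016 mM) and alpha-KG (2 mM) added; 80 min at RT, pH 7.5. Remaining NADPH coupled via diaphorase/resazurin to fluorescence (540/590 nm); concentration-response curves normalized to no-enzyme control.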
TrxR1 inh – qHTS Assay for Inhibitors of Mammalian Selenoprotein Thioredoxin Reductase 1 (TrxR1): qHTS; AID 588453, 2011; 390,000 tested, 1% active; recombinant rTrxR1, NADPH fluorescence consumption, selenite substrate; Potency, µM (highest dose often 114 µM), inactives show at the highest dose activity change, negative = inhibition, most hits filed as inhibitors; further: potency means the concentration at half of the fitted maximal effect; on the % scale 0 is the no-effect control and ±100 the full control effect; nearly all actives have a fitted effect of over 65% in size
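Rat TrxR1 (90 nM in the dispensed reagent) was pre-reduced with 400 uM NADPH for 5 min at room temperature, then incubated with compound for 15 min. After 400 uM selenite was added, NADPH fluorescence (Ex 340/Em 450 nm) was followed for 8 min.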
TrxR1 substrate – qHTS Assay for Substrates of Mammalian Selenoprotein Thioredoxin Reductase 1 (TrxR1): qHTS; Thioredoxin reductase 1, cytoplasmic (Rattus norvegicus), O89049; purified TrxR1 substrate turnover, NADPH consumption readout; Potency, µM (series often up to 114 µM), inactives show at the highest dose activity change, negative = substrate turnover; 390,000 tested, 0.01% active; AID 588456, 2011; further: potency means the concentration at half of the fitted maximal effect; on the % scale 0 is the no-effect control and ±100 the full control effect; nearly all actives have a fitted effect of over 50% in size
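Rat TrxR1, dispensed at 90 nM, was prereduced with 400 uM NADPH (final) for 5 min at ~22 deg C, then incubated with compound 15 min before 400 uM selenite. A first-read NADPH fluorescence drop versus no-compound background flagged substrates.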
Resorufin autofl – qHTS for Inhibitors of mutant isocitrate dehydrogenase 1 (IDH1): Cherrypicks Autofluorescence Interference. 750 tested, under 10 active. Resorufin detection reagent fluorescence interference, cell-free. inhibition of signal, % at 51.2 µM. shares compounds with mIDH1 inhibitor;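 further: 0% = wells with normal resorufin and full inhibition = wells lacking resorufin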
WT IDH1 inh – qHTS for Inhibitors of mutant isocitrate dehydrogenase 1 (IDH1): Cherrypicks in WT IDH1 | shares compounds with mIDH1 inhibitor | WT IDH1 enzyme, NADPH diaphorase/resazurin fluorescence | Potency, µM (highest dose often 115 µM), inactives show at the highest dose activity change, negative = inhibition, hits mostly inhibitors | 750 tested, 9% active | AID 623995, 2012;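 further: potency means the concentration at half of the fitted maximal effect; 0% = full WT IDH1 enzyme control and full inhibition = no enzyme wells; nearly all actives have a fitted effect of over 55% in size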
IDH1 R132H conf – qHTS for Inhibitors of mutant isocitrate dehydrogenase 1 (IDH1): Confirmation of Cherrypicks. AID 624002, 2012. Potency, µM (titrated, usually from 76.6 µM), for inactives: top-dose activity change, negative = inhibition, hits mostly inhibitors. IDH1 R132H enzyme, NADPH diaphorase/resazurin fluorescence. shares compounds with mIDH1 inhibitor. 750 tested, 83% active; further: potency means the concentration at half of the fitted maximal effect; nearly all actives have a fitted effect of over 50% in size
An asterisk follows results filed as active; ? = inconclusive; nt = no result given; [ ] = dose if it differs, or a comment. Hits are enriched below; roughly 1.2% of the tested compounds scored in any of these assays. The call rests on the fitted dose curve; in most records, active means well fitted curve in the direction sought with a large enough effect; inconclusive means small, poorly fitted or top-dose-only effect, or another doubt; inactive means no such curve, though single readings can be large; an effect the other way counts as inactive or inconclusive.

SMILES	GLS inh	mIDH1 inhibitor	TrxR1 inh	TrxR1 substrate	Resorufin autofl	WT IDH1 inh	IDH1 R132H conf
CCc1cc[n+](CC(=O)c2ccc(F)cc2)cc1C(=O)O	nt	nt	4%	5%	nt	nt	nt
NCCCNCCCCNC(=O)C(O)NC(=O)CCCCCCN=C(N)N (stereo not drawn)	-7%	nt	nt	nt	nt	nt	nt
CCOc1ccc(/C=N/n2cc(-c3ccccc3)[nH]c2=S)cc1	1%	-2%	1%[57.1 µM]	26%	nt	nt	nt
COc1ccc(-n2c(=O)c3c4c(sc3n(Cc3cc(C)ccc3C)c2=O)CN(C(C)=O)CC4)c(OC)c1	18%	?	5%	-5%	1	?	14µM*
CC(=O)Oc1ccc2c(=O)c(Oc3ccccc3[N+](=O)[O-])coc2c1	8%	?	-36%	1%	4	-13%	28µM*
Cc1ccc(N2C(=O)CCSC23C(=O)N(Cc2ccccc2)c2ccccc23)cc1 (stereo not drawn)	-2%	?	28%	7%	-5	-17%	45µM*
Cc1cc(NC(=O)CCC(=O)N(c2cccc(F)c2)C(C(=O)NC2CCCC2)c2ccccc2)no1 (stereo not drawn)	11%	46µM*	23%	4%	0	-10%	16µM*
Cc1cccn2c(=O)c(/C=C(\C#N)S(=O)(=O)c3ccccc3)c(N3CCC(C(N)=O)CC3)nc12	15%	?	14%	3%	1	-1%	40µM*
O=C(NC1CCCC1)C(c1ccccc1F)N(C(=O)c1csnn1)c1ccccc1 (stereo not drawn)	-4%	?	21%[57.1 µM]	8%[57.1 µM]	-3	8%	16µM*
CCN(CC)C(=O)c1sc2c(c1C)c(=O)n(-c1ccc(OC)cc1OC)c(=O)n2Cc1cc(C)ccc1C	1%	40µM*	8%[57.1 µM]	-1%[57.1 µM]	3	5%	22µM*
CCCCN(C(=O)CCC(=O)O)C1CC(=O)N(c2ccc(OCCC)cc2)C1=O (stereo not drawn)	-1%	6%	14%	5%	nt	nt	nt
COCCn1c(SCC(=O)N2CCc3ccccc3C2)nc2cc(Cl)ccc2c1=O	12%	26µM*	6%	-4%	-7	8%	11µM*
CC(=O)Nc1cccc(-n2cc3c(c2-c2ccccc2Cl)c(=O)n(C)c(=O)n3C)c1	-2%	?	20%	40%	0	0%	40µM*
O/N=C\c1ccc(-c2ccccc2)o1	1%	5%	-22%	-14%	nt	nt	nt
CC(C)(C)n1ncc2c(=O)n(Cc3ccc(Cl)cc3F)cnc21	nt	nt	24%	11%	nt	nt	nt
COc1cc(S(=O)(=O)NCCc2c(C)[nH]c3ccccc23)c(C)cc1C	1%	-3%	4%	-13%	nt	nt	nt
CCN(CC)C(=O)c1ccc2c(c1)N(Cc1c(F)cccc1Cl)C(=O)c1ccccc1S2	4%	32µM*	25%	1%	-2	?	28µM*
CCOc1ccc2nc(N3CCCC(C(=O)NCCc4ccc(SC)cc4)C3)sc2c1 (stereo not drawn)	1%	-8%	9%	-5%	nt	nt	nt
COc1ccc(-c2n[nH]c3c2C(c2ccc(OC)c(OC)c2)N(c2ccccc2)C3=O)cc1 (stereo not drawn)	-1%	?	9%	1%	10	2%	20µM*
CCN1CCN(C(c2ccc(OC)cc2)c2c(O)cc(C)n(Cc3ccco3)c2=O)CC1 (stereo not drawn)	19%	-5%	?	6%[57.1 µM]	nt	nt	nt
Cc1c(C(=O)Oc2ccc(-c3cnc4ccccc4n3)cc2)cccc1[N+](=O)[O-]	2%	?	5%	-4%	4	31%	50µM*
Cc1csc(NC(=O)CCCC(=O)O)c1-c1nc2ccccc2s1	-7%	?	-6%[57.1 µM]	-2%[57.1 µM]	-2	8%	25µM*
CC(=O)N1CCN(c2ccccc2NC(=O)c2ccc(-c3cccc([N+](=O)[O-])c3)o2)CC1	6%	?	-7%	-1%	2	2%	?
Cc1ccc(S(=O)(=O)CCC(=O)OCC(=O)NCCc2ccc(F)cc2)cc1	-2%	3%	12%	0%	nt	nt	nt
Cc1ccc(CNC(=O)C2CCCN(C(=O)Nc3ccc(F)cc3)C2)cc1 (stereo not drawn)	19%	27%	14%[57.1 µM]	8%[57.1 µM]	nt	nt	nt
SMILES	GLS inh	mIDH1 inhibitor	TrxR1 inh	TrxR1 substrate	Resorufin autofl	WT IDH1 inh	IDH1 R132H conf
COc1cccc(C(C(=O)NC2CCCCC2)N(C(=O)Cc2cccs2)c2ccc(-n3cnnn3)c(OC)c2)c1 (stereo not drawn)	0%	?	-2%[57.1 µM]	1%[57.1 µM]	1	-4%	8.9µM*
CCc1nnc(NC(=O)C(=O)c2cc(C)n(-c3ccccc3)c2C)s1	-5%	-10%	22%	8%	nt	nt	nt
CCOC(=O)c1c(C)c(C(=O)NCc2ccc(Cl)cc2)c(C)n1C	-14%	1%	6%	-5%	nt	nt	nt
NNC(=O)c1csc(Cc2c(Cl)sc3ccc(Cl)cc23)n1	-5%	52µM*	16%	4%	6	14%	-11%
Cc1cc(NC(=O)CCC(=O)N(c2cccc(F)c2)C(C(=O)NC2CCCC2)c2ccc(C)o2)no1 (stereo not drawn)	-9%	?	23%[57.1 µM]	18%[0.0914 µM]	-1	-4%	22µM*
CCc1cccc(C)c1Nc1c(-c2ccc(F)cc2)nc2sccn12	6%	40µM*	8%	5%	3	7%	14µM*
O=C1C=CC(=O)N1Cc1ccncc1	5%	-1%	?	5%	nt	nt	nt
CC(C)C[C@@H](CN)NC(=O)c1nc[nH]c1C(=O)N[C@@H](Cc1c[nH]c2ccccc12)C(=O)CNC[C@H](C)NC(=O)c1nc[nH]c1C(=O)N[C@@H](CC(=O)O)C(=O)O	?	-1%	5%	2%	nt	nt	nt
CCC(=O)Oc1ccc2c(=O)c(-c3ccc4ccccc4n3)c(CC)oc2c1C	0%	52µM*	2%	-3%	-9	2%	7.1µM*
Cc1nc([N+](=O)[O-])c(Br)n1CC(=O)c1ccc2ccccc2c1	1%	?	11µM*	-5%	2	?	28µM*
COc1cc(C(=O)OCCNC(=O)c2cccnc2)cc(OC)c1OC	10%	1%	-7%	3%[57.1 µM]	nt	nt	nt
Cc1ccc(-c2nc(SCC(=O)N3CCc4ccccc43)c3c(=O)n(C)c(=O)n(C)c3n2)cc1	5%	nt	26%[57.1 µM]	3%[57.1 µM]	nt	nt	nt
CC(C)=CCC/C(C)=C\CC/C(C)=C\CC/C(C)=C\CC1=C(C)C(=O)c2ccccc2C1=O	-12%	nt	nt	nt	nt	nt	nt

Source: PubChem (National Center for Advancing Translational Sciences (NCATS))
